Data: paper PMC7862700, “An all-to-all approach to the identification of sequence-specific readers for epigenetic DNA modifications on cytosine”

What was measured:
Assay in all cases: DAPPL (digital affinity profiling via proximity ligation, sequencing); 10 mM Tris-HCl pH 7.5, 50 mM NaCl, 1 mM DTT, 4% glycerol, room temperature, 30 min; GST-TFs on glutathione beads, 16-mer random dsDNA library, 0.1% formaldehyde crosslink after washing; high values mean tight binding
Conditions in all cases: protein: recombinant; tags: N-terminal GST; dsDNA, one strand shown
ERF = target: T1, ERF (Homo sapiens, UniProt P50548 1-548)
T1 sequence: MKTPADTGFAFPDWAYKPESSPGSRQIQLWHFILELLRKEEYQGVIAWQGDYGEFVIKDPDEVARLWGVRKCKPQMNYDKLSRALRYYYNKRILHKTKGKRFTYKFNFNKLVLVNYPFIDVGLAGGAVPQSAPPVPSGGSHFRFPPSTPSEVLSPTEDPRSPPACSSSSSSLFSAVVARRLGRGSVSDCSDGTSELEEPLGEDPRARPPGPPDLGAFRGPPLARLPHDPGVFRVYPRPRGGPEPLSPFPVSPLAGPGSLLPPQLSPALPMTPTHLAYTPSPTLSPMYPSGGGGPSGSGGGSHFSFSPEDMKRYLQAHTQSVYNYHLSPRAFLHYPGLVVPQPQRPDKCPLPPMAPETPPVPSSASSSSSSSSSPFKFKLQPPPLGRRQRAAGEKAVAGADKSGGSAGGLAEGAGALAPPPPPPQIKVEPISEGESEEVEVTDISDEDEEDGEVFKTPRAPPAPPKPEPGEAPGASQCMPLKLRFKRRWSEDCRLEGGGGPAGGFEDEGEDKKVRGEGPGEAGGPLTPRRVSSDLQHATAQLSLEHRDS
Outline: (§1)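 Beads coated with glutathione captured GST-fused human transcription factors that had been expressed in yeast, and the factors were then given DNA barcodes and pooled with a tag-only sample. The pools were incubated with 200 nmole of a random double-stranded 16-mer DNA library in Tris/NaCl/DTT/glycerol buffer for 30 min at room temperature, washed, crosslinked with 0.1% formaldehyde and proximity-ligated with BsaI/T4 ligase at 37 °C for 1 h. PCR amplification and Illumina NextSeq500 sequencing came last. Binding signal is each hexamer's read frequency for a factor divided by its frequency for the tag-only sample.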

ETV3L = target: T2, ETV3L (Homo sapiens, UniProt Q6ZN32 1-361)
T2 sequence: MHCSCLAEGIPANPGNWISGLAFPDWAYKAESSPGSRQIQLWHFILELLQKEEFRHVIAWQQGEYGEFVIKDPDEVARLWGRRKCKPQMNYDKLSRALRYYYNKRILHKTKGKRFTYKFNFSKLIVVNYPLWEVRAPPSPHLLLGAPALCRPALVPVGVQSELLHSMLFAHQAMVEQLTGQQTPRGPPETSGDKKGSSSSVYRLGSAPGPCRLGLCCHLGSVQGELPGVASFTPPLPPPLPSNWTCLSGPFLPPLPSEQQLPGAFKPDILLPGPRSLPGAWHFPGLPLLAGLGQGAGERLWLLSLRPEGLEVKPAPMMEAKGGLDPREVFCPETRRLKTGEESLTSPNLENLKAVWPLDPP
Outline: as §1

ETS2 = target: T3, ETS2 (Homo sapiens, UniProt P15036 1-469)
T3 sequence: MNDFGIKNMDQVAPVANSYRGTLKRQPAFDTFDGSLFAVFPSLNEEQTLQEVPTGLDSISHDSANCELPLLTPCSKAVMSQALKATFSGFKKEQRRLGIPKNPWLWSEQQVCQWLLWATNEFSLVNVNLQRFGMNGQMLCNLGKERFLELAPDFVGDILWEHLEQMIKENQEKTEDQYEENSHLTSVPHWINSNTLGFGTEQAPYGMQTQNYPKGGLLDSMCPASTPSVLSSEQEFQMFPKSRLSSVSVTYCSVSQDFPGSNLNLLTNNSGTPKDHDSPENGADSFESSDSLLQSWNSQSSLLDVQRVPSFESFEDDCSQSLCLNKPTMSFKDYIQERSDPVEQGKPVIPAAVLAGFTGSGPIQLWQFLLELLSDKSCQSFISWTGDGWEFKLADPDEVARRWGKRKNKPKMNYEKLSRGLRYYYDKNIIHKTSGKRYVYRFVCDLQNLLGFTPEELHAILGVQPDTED
Outline: as §1

SPDEF = target: T4, SPDEF (Homo sapiens, UniProt O95238 1-335)
T4 sequence: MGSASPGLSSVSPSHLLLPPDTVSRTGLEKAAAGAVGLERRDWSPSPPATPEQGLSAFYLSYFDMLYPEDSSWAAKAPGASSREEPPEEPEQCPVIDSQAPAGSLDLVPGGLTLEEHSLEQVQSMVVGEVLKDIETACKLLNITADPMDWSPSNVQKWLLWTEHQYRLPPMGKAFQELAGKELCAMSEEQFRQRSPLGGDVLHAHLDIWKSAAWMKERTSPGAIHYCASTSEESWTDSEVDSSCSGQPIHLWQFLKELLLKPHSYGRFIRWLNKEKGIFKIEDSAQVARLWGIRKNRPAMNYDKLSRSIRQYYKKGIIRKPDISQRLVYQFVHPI
Outline: as §1

ETV7 = target: T5, ETV7 (Homo sapiens, UniProt Q9Y603 1-341)
T5 sequence: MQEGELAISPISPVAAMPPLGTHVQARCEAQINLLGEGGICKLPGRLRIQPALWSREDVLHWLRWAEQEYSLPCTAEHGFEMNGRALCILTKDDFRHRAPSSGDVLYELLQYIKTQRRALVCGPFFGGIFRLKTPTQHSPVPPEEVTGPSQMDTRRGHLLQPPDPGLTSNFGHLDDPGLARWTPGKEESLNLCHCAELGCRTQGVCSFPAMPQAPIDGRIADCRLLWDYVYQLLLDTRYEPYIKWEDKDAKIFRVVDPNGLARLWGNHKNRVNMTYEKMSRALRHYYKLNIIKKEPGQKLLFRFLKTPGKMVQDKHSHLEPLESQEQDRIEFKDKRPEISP
Outline: as §1

ELF5 = target: T6, ELF5 (Homo sapiens, UniProt Q9UKW6-2 1-255)
T6 sequence: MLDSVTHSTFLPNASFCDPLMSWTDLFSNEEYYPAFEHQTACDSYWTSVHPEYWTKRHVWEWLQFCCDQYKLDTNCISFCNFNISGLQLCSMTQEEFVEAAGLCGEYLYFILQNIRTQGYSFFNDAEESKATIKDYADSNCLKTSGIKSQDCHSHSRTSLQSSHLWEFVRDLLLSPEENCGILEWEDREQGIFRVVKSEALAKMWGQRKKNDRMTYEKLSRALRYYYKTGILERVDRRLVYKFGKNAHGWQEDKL
Outline: as §1

ETV3 = target: T7, ETV3 (Homo sapiens, UniProt P41162-2 1-143)
T7 sequence: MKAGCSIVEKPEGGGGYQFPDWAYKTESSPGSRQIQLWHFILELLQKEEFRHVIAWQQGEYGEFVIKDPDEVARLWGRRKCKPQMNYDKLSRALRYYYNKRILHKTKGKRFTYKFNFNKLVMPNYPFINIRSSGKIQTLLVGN
Outline: as §1

ETV6 = ETV6 (Homo sapiens, UniProt P41212 1-452)
Chain of ETV6 (P41212 whole entry): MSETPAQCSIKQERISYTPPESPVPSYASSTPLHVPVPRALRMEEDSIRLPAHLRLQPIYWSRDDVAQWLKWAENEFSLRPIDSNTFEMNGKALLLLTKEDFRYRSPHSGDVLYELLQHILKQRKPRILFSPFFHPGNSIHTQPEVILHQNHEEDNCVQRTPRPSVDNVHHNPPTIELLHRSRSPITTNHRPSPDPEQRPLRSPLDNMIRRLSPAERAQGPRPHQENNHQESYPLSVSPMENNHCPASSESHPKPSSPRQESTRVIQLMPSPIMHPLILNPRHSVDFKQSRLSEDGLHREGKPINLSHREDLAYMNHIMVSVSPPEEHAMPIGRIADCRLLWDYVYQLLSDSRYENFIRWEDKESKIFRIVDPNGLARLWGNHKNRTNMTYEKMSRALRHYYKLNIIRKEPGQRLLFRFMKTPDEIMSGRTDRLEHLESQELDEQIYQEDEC
Outline: as §1

TAACGG was tested, and the binding signal (ERF) was 1.04 fold enrichment (6-mer frequency, TF over GST control), the binding signal (ETV3L) was 1.04 fold enrichment (6-mer frequency, TF over GST control) and the binding signal (ETS2) was 1.1 fold enrichment (6-mer frequency, TF over GST control). For the same sequence, the binding signal (SPDEF) was 1.1 fold enrichment (6-mer frequency, TF over GST control), the binding signal (ETV7) was 1.06 fold enrichment (6-mer frequency, TF over GST control) and the binding signal (ELF5) was 1.07 fold enrichment (6-mer frequency, TF over GST control). The binding signal (ETV3) was 1.1 fold enrichment (6-mer frequency, TF over GST control) and the binding signal (ETV6) was 1.14 fold enrichment (6-mer frequency, TF over GST control).
For CTGCCC, the binding signal (ERF) was 1.16 fold enrichment (6-mer frequency, TF over GST control), the binding signal (ETV3L) was 1.22 fold enrichment (6-mer frequency, TF over GST control) and the binding signal (ETS2) was 1.21 fold enrichment (6-mer frequency, TF over GST control). The binding signal (SPDEF) was 1.23 fold enrichment (6-mer frequency, TF over GST control), the binding signal (ETV7) was 1.15 fold enrichment (6-mer frequency, TF over GST control) and the binding signal (ELF5) was 1.19 fold enrichment (6-mer frequency, TF over GST control). For the same sequence, the binding signal (ETV3) was 1.37 fold enrichment (6-mer frequency, TF over GST control) and the binding signal (ETV6) was 1.16 fold enrichment (6-mer frequency, TF over GST control).
For GCTTTT, the binding signal (ERF) was 1.16 fold enrichment (6-mer frequency, TF over GST control), the binding signal (ETV3L) was 1.12 fold enrichment (6-mer frequency, TF over GST control) and the binding signal (ETS2) was 1.17 fold enrichment (6-mer frequency, TF over GST control). For the same sequence, the binding signal (SPDEF) was 1.09 fold enrichment (6-mer frequency, TF over GST control), the binding signal (ETV7) was 1.21 fold enrichment (6-mer frequency, TF over GST control) and the binding signal (ELF5) was 1.06 fold enrichment (6-mer frequency, TF over GST control). For the same sequence, the binding signal (ETV3) was 1.15 fold enrichment (6-mer frequency, TF over GST control) and the binding signal (ETV6) was 1.22 fold enrichment (6-mer frequency, TF over GST control).
GAAATT was tested, and the binding signal (ERF) was 1.36 fold enrichment (6-mer frequency, TF over GST control), the binding signal (ETV3L) was 1.34 fold enrichment (6-mer frequency, TF over GST control) and the binding signal (ETS2) was 1.35 fold enrichment (6-mer frequency, TF over GST control). For the same sequence, the binding signal (SPDEF) was 1.25 fold enrichment (6-mer frequency, TF over GST control), the binding signal (ETV7) was 1.2 fold enrichment (6-mer frequency, TF over GST control) and the binding signal (ELF5) was 1.51 fold enrichment (6-mer frequency, TF over GST control). The binding signal (ETV3) was 1.32 fold enrichment (6-mer frequency, TF over GST control) and the binding signal (ETV6) was 1.41 fold enrichment (6-mer frequency, TF over GST control).
With TACTCG the binding signal (ERF) was 1.3 fold enrichment (6-mer frequency, TF over GST control), the binding signal (ETV3L) was 1.27 fold enrichment (6-mer frequency, TF over GST control) and the binding signal (ETS2) was 1.28 fold enrichment (6-mer frequency, TF over GST control). The binding signal (SPDEF) was 1.2 fold enrichment (6-mer frequency, TF over GST control), the binding signal (ETV7) was 1.27 fold enrichment (6-mer frequency, TF over GST control) and the binding signal (ELF5) was 1.25 fold enrichment (6-mer frequency, TF over GST control). The binding signal (ETV3) was 1.28 fold enrichment (6-mer frequency, TF over GST control) and the binding signal (ETV6) was 1.28 fold enrichment (6-mer frequency, TF over GST control).
In the case of CACCAC, the binding signal (ERF) is reported as 1.14 fold enrichment (6-mer frequency, TF over GST control), the binding signal (ETV3L) is reported as 1.19 fold enrichment (6-mer frequency, TF over GST control) and the binding signal (ETS2) is reported as 1.15 fold enrichment (6-mer frequency, TF over GST control). The binding signal (SPDEF) was 1.16 fold enrichment (6-mer frequency, TF over GST control), the binding signal (ETV7) was 1.04 fold enrichment (6-mer frequency, TF over GST control) and the binding signal (ELF5) was 1.11 fold enrichment (6-mer frequency, TF over GST control). For the same sequence, the binding signal (ETV3) was 1.11 fold enrichment (6-mer frequency, TF over GST control) and the binding signal (ETV6) was 1.14 fold enrichment (6-mer frequency, TF over GST control).
With TCAATT the binding signal (ERF) was 1.13 fold enrichment (6-mer frequency, TF over GST control), the binding signal (ETV3L) was 1.29 fold enrichment (6-mer frequency, TF over GST control) and the binding signal (ETS2) was 1.17 fold enrichment (6-mer frequency, TF over GST control). For the same sequence, the binding signal (SPDEF) was 1.15 fold enrichment (6-mer frequency, TF over GST control), the binding signal (ETV7) was 1.12 fold enrichment (6-mer frequency, TF over GST control) and the binding signal (ELF5) was 1.13 fold enrichment (6-mer frequency, TF over GST control). The binding signal (ETV3) was 1.21 fold enrichment (6-mer frequency, TF over GST control) and the binding signal (ETV6) was 1.14 fold enrichment (6-mer frequency, TF over GST control).
CTGTCA was tested, and the binding signal (ERF) was 1.17 fold enrichment (6-mer frequency, TF over GST control), the binding signal (ETV3L) was 1.22 fold enrichment (6-mer frequency, TF over GST control) and the binding signal (ETS2) was 1.14 fold enrichment (6-mer frequency, TF over GST control). The binding signal (SPDEF) was 1.06 fold enrichment (6-mer frequency, TF over GST control), the binding signal (ETV7) was 1.12 fold enrichment (6-mer frequency, TF over GST control) and the binding signal (ELF5) was 1.14 fold enrichment (6-mer frequency, TF over GST control). The binding signal (ETV3) was 1.09 fold enrichment (6-mer frequency, TF over GST control) and the binding signal (ETV6) was 1.1 fold enrichment (6-mer frequency, TF over GST control).
